A selection: hits, their analogues and other compounds. The true share with any hit is near 19%.
HepG2 viability: kills HepG2 cells in TGF-b inhibitor counter-screen | HepG2 CAGA-GFP viability, ATP luminescence, 18 h | Potency, µM (doses to about 46.1 µM), without a hit: top-dose activity change, negative = cytotoxicity, most hits filed as cytotoxic | 410,000 tested, 0.76% active | AID 588856; note: potency is the fitted concentration of half-maximal effect
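CellTiter-Glo luminescence gave cytotoxicity after 18 hours at 37 degrees C. The cells were HepG2 CAGA-GFP in 1% FBS DMEM, stimulated with 500 pg/mL TGF-beta after compound addition. %Activity was normalised to no-cell wells (complete cell-killing) and DMSO (no toxicity), and curves were fitted and classified.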
TDP1 cell noCPT: qHTS for Inhibitors of human tyrosyl-DNA phosphodiesterase 1 (TDP1): qHTS in cells in absence of CPT | Potency, µM (titrated, usually from 46.2 µM), without a hit: at the highest dose activity change, negative = growth inhibition, actives largely listed as inhibitors | AID 686978, 2013 | 420,000 tested, 15% active | DT40 Tdp1-/- hTDP1 cells, no CPT, ATP luminescence, 48 h; note: potency is the fitted concentration of half-maximal effect; % is set by controls: 0 for no effect and ±100 for the full control effect; nearly all actives have a fitted effect of over 55% in size
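A cellular qHTS used chicken DT40 cells lacking endogenous Tdp1 but carrying stably transfected human TDP1. Compounds were applied without camptothecin, and cell growth kinetics were judged by ATP-dependent luminescence after ≥48 hr.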
ASM inhibitor: human S-ASM enzyme inhibition. P17405. AID 504937. 340,000 tested, 0.006% active. placental ASM, HMU-PC fluorogenic substrate, 60 min. Potency, µM (highest dose often 57.5 µM), inactives show at the highest dose activity change, negative = inhibition, most hits filed as inhibitors; note: potency is the fitted concentration of half-maximal effect
Target sequence (P17405 47-631 limits assumed): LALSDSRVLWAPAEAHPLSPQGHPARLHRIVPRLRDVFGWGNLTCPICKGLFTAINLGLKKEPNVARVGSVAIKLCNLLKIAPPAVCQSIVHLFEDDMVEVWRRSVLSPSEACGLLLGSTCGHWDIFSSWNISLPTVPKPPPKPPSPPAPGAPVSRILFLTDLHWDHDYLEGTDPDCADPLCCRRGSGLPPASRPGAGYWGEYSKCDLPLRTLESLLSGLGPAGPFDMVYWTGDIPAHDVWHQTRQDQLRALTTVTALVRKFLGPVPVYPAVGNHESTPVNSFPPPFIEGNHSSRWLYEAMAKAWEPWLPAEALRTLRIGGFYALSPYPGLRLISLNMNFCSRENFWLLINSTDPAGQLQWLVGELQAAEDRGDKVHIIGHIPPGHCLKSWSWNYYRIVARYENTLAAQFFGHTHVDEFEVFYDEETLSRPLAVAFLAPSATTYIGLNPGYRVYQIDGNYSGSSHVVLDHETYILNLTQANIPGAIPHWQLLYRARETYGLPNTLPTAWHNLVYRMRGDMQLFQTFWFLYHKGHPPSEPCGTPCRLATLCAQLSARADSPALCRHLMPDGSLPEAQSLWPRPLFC
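Human placenta-derived ASM enzyme was preincubated with compound for 10 minutes at room temperature, then given fluorogenic substrate HMU-PC0 (9 uM final) for 60 minutes at 37 °C; a pH 10 stop preceded fluorescence reading at Ex 386/Em 447 nm.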
IL-1B inflam inh: inhibitors of inflammasome signaling (IL-1 beta secretion); 360,000 tested, 4.7% active; AID 743279; THP-1 LPS/ATP IL-1B secretion, AlphaLISA, 16 h; stronger effect = lower value; activity change, % at 57.5 µM; in the data active = activity change below about -50%; inconclusive = mostly about -30% to -49%; note: % is set by controls: 0 for no effect and ±100 for the full control effect
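THP-1 cells pretreated 1 hr with compounds (up to 57.5 uM final), then stimulated with LPS (250 ng/mL final) plus ATP (1.25 mM final); secreted IL-1B measured by AlphaLISA after 16 hr, decreased signal indicating inhibition.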
DT40 TDP1 CPT: DT40-hTDP1 cell growth loss with CPT. chicken DT40 Tdp1-/-;hTDP1 cells + 20 nM CPT, ATP luminescence, 48 h. Potency, µM (series often up to 46.2 µM), inactives show at the highest dose activity change, negative = growth inhibition, usual class: inhibitors. 420,000 tested, 12% active; note: potency is the fitted concentration of half-maximal effect; % is set by controls: 0 for no effect and ±100 for the full control effect; nearly all actives have a fitted effect of over 55% in size
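Chicken DT40 Tdp1-/- cells complemented with human TDP1, 400 cells/well, exposed to compounds plus 20 nM camptothecin for at least 48 h at 37 C; viability read as ATP content by CellTiter-Glo luminescence.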
TGFb SMAD3 inh: blocks TGF-b signaling. HepG2 CAGA-GFP TGF-b/SMAD3 reporter, GFP fluorescence, 18 h; TGF-beta stimulated, 500 pg/mL final. Potency, µM (highest dose often 46.1 µM), inactives show top-dose activity, negative = inhibition, actives largely listed as inhibitors. 410,000 tested, 1.2% active. AID 588855; note: potency is the fitted concentration of half-maximal effect; % is set by controls: 0 for no effect and ±100 for the full control effect; nearly all actives have a fitted effect of over 65% in size
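Inhibition was scored as loss of TGF-beta-induced (500 pg/mL final, 18 hours, 37 degrees C) GFP in HEPG2 cells carrying a CAGA-GFP reporter, in DMEM with 1% FBS. Well GFP was summed per cell; Activity was normalised to unstimulated and stimulated DMSO wells, then concentration-response fitting.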
An asterisk follows results filed as active; ? = inconclusive; · = no result shown; [ ] = remark or other dose. Unless noted, calls come from the whole dose curve; as a rule, active = well fitted curve in the direction sought with a large enough effect; inconclusive = small, poorly fitted or top-dose-only effect, or another doubt; inactive = no such curve, though single readings can be large; an effect the other way counts as inactive or inconclusive.

SMILES | HepG2 viability | TDP1 cell noCPT | ASM inhibitor | IL-1B inflam inh | DT40 TDP1 CPT | TGFb SMAD3 inh
CC(C)c1ccccc1NC(=O)Nc1nc(C(N)Cc2ccc(C(F)(F)F)cc2)cs1 (configuration not stated) | 8.9µM* | 23µM* | · | -18 | 13µM* | 11µM*
COc1ccc(CN2CCOc3ccc(C(O)c4cccnc4)cc3C2)c(F)c1 (configuration not stated) | · | ? | · | · | 1%[9.04 µM] | ·
COc1ccc(C(CCN2CCCC(C)C2)c2c(OC)cc(OC)c3c2OC(=O)CC3c2cc(OC)c(OC)c(OC)c2)cc1 (configuration not stated) | -21% | ? | 4% | -10 | 16µM* | ?
Nn1c(SCC(=O)NCc2ccc3c(c2)OCO3)nnc1C(F)(F)F | 2% | 10% | -1% | 25 | 0% | 3%
NC(=O)CSc1cn(Cc2ccccc2)c2ccccc12 | 2% | ? | -2% | -65* | ? | -6%
Cc1ccc(C)c(NC(=O)CSc2nnc(NC(=O)C3CC3)s2)c1 | -42% | -11% | 0% | -2 | -5% | ?
COc1ccc(NC(=O)C2(C)Cc3c(-c4ccc(C(N)=O)cc4)ccnc3O2)cn1 (configuration not stated) | -1% | ? | · | -21 | ? | 35%
Cc1occc1-c1nnc(SCC(=O)Nc2nc(C(C)(C)C)cs2)o1 | -33% | 10µM* | -2% | 0 | 9.2µM* | ?
CCOc1ccccc1CNC(=O)c1cc2oc3ccccc3c2n1CC | -19% | 18µM* | 1% | ? | 26µM* | 26%
Cc1ccc(Nc2sc(C(=O)c3ccccc3)c(N)c2S(=O)(=O)c2ccccc2)c(C)c1 | -11% | 15µM* | · | · | ? | -18%
NC(=O)C1CCN(CC(O)COCc2ccccc2Cl)CC1 (configuration not stated) | 1% | -6% | -1% | 7 | 4% | 3%
O=c1cccc2c1c1cc[nH]c3ccc(=O)n2c31 | -27% | 18µM* | 13% | -72* | 9.2µM* | ?
O=C(CSc1nnnn1C1CCCC1)Nc1cccc(NC(=O)c2ccco2)c1 | 1% | ? | -4% | -3 | -29% | 13%
CCN1CCN(S(=O)(=O)c2ccc(Cl)c(C(=O)Nc3cc(Cl)ccc3N3CCOCC3)c2)CC1 | -11% | ? | -3% | -62* | ? | 0%
CCOC(=O)N1CCN(C(=O)CSCC(=O)Nc2nc(-c3ccc(C)cc3)cs2)CC1 | -15% | 12µM* | -14% | 6 | 16µM* | -4%
Oc1cccc(Nc2nc(-c3ccccc3)nc3ccccc23)c1 | -21% | ? | -13% | -91* | ? | ?
N#Cc1c(Cl)nc(-c2ccncc2)nc1-c1ccccc1 | -2% | 2% | -1% | -6 | 13% | 14%
Cc1cc(O)c(C=Nc2ccc(N3CCOCC3)cc2)c(C)c1Cl | 0% | ? | -5% | 47 | 24% | 18%
CCOC(=O)c1sc2nc(C)nc(SCC(=O)N(CC)C3CCS(=O)(=O)C3)c2c1C (configuration not stated) | 5% | -25% | -3% | 22 | ? | 1%
CC(C)N(C(=O)Cn1cc(SCC(=O)Nc2ccccc2F)c2ccccc21)C(C)C | -37% | 13µM* | · | · | ? | 0%
Cc1ccc(-c2cc(C(=O)N3CCCc4ccccc43)c3ccccc3n2)cc1 | -12% | 23µM* | -5% | -10 | ? | 8%
O=C(CNC(=O)c1ccccc1)N/N=C/c1ccc([N+](=O)[O-])s1 | 14µM* | ? | -2% | ? | ? | 11µM*
O=C(CCN1CCCCC1)c1ccc2c(c1)OCO2 | -78% | 10µM* | 0% | -19 | 7.3µM* | ?
CCCn1c(=O)sc2cc(NC(=O)c3ccc(OC)c(Br)c3)ccc21 | -26% | ? | · | · | ? | 4%
CCN(CC)CCn1c2c(c(SCC(=O)Nc3cccc4ccccc34)nc1=O)CCC2 | -77% | ? | · | -90* | -29% | 15%
SMILES | HepG2 viability | TDP1 cell noCPT | ASM inhibitor | IL-1B inflam inh | DT40 TDP1 CPT | TGFb SMAD3 inh
O=C(C[n+]1ccccc1Br)c1ccc(O)c(O)c1 | 2% | -6% | · | · | 12% | -4%
CCn1cc(CN2CCC(C(=O)Nc3ccc(Oc4cccnc4)cc3)CC2)c(C)n1 | -20% | ? | · | 5 | ? | -1%
C[C@@](N)(C(=O)O)c1ccc(C(=O)O)cc1 | · | -23% | · | · | -1% | ·
Cc1ccc(NC(=O)c2nc[nH]c2C(=O)Nc2ccc(C)cc2)cc1 | 2% | 7.3µM* | 2% | -2 | 10µM* | 8%
O=C1[C@@H]2CSC(c3ccc(F)cc3)N2C(=O)N1c1ccc(Cl)cc1 (some centres not stated) | -16% | -2% | · | · | 3% | ?
COc1cc(C(CCN2CCOCC2)c2c(OC)cc(OC)c3c(C)cc(=O)oc23)cc(OC)c1OC (configuration not stated) | -3% | -28% | 2% | -9 | ? | -15%
NC(=O)NCCCC(NC(=O)c1ccc(C#CC2(O)CCCCC2)cc1)C(=O)O (configuration not stated) | 5% | -2% | 0% | 16 | 25% | 7%
O=C(N[C@H]1C/C=C\C[C@H](CC(=O)N(CCO)Cc2ccccc2)C(=O)NC[C@H](c2ccccc2)OC1=O)OCC1c2ccccc2-c2ccccc21 | -1% | 6.5µM* | -1% | -2 | 6.5µM* | 5%
COC(=O)c1scc(C)c1NC(=O)c1ccc(Cl)cc1 | 14% | ? | 4% | 6 | -8% | 10%
CCC(=O)Nc1cc(ON=C(C)C)cc([N+](=O)[O-])c1 | 2% | -2% | -1% | -2 | 11% | -1%
COc1cccc(CN2CCC(Oc3ccc(C(=O)N4CCCCC4)cc3)CC2)c1 | -29% | -11% | 1% | -15 | -21% | -19%
CC(C)C(=O)Nc1ccc(NC(=S)NC(=O)c2ccccc2F)cc1 | 8% | -14% | -2% | -12 | -25% | 22%
CCN(CC)S(=O)(=O)c1cccc(NC(=O)c2cc(-c3cccs3)nn2-c2ccccc2)c1 | 10% | 15µM* | -1% | 7 | 21µM* | 4%
O=C(NNC1=NC2(CCCC2)Cc2ccccc21)c1cccnc1 | 2% | 1% | -5% | 0 | 4% | -20%
COCCNC(=O)C1(C)Cc2c(-c3cccc(NC(C)=O)c3)ccnc2O1 (configuration not stated) | 9% | ? | · | 47 | ? | 26%

From PubChem BioAssay
